{"source": "PubChem BioAssay (NCATS)", "note": "Records with an inconclusive call do not appear. Calls of active or inactive are those of the source. Calls follow the shape of the dose curve; as a rule, active = well fitted activation curve with a large enough effect; inconclusive = small, poorly fitted or top-dose-only effect; inactive = flat fitted curve, though single readings scatter."}
{"experiment": "Primary redox qHTS assay for identification of artifact compounds. (AID 1845223)", "details": "Amplex Red/HRP redox cycling with DTT, fluorescence; series mostly up to 53.8 µM; redox activity (% of DA3003): at the top concentration", "text": "PI: Alexander Tropsha Ph.D.\nUNC Eshelman School of Pharmacy\nUniversity of North Carolina, Chapel Hill, North Carolina\nHits from high-throughput screening (HTS) of chemical libraries are often false positives due to their interference with the assay detection technology. In response to this problem, we generated the largest publicly available library of chemical liabilities and developed a free webtool to predict HTS artifacts, both of which are described herein. More specifically, we generated, curated, and integrated HTS datasets for thiol reactivity, redox activity, and luciferase (firefly and nano) activity. Using these curated datasets, we developed and validated several Quantitative Structure-Interference Relationship (QSIR) models to predict nuisance behavior. […] These models were employed for virtual profiling of the National Center for Advancing Translational Science's (NCATS) in-house library, and 256 compounds for each assay were selected for the experimental validation of nuisance behavior. The BA for these external predictions ranged from 58 to 78% for compounds within the applicability domains of the models. […] The models developed in this study, along with aggregation models previously developed by our group (SCAM Detective) were implemented in \"Liability Predictor,\" an online tool which may be used as part of chemical library design or for triaging HTS hits. Both the models and the curated datasets are publicly available at https://liability.mml.unc.edu/.\nSEQUENCE No. (e.g., 1, 2, 3, etc.); […] (e.g., Cells, Incubation, Reagent, etc.); VALUE; DESCRIPTION.\n1; Reagent; 3 uL; Amplex Red and HRP mixture.\n2; Compounds and control; 16 nL; Kalypsis pin tool (Wako USA) equipped with a 1536-well pin head. […]\n6; Detection; Fluorescence, ViewLux microplate reader, 525 nm excitation, 598 nm emission.\nNOTES (numbers refer to Sequence numbers above)\n1. 3 uL of a mixture containing Amplex Red (25 uM final concentration) and horseradish peroxidase (HRP; 250 mU/mL final concentration) in assay buffer (HBSS) was dispensed into all wells of a 1536-well assay plate (solid-bottom black plate; Greiner Bio One, Monroe, NC).\n2. A Wako Pin-tool (Wako Automation, Richmond, VA) was used to transfer 16 nL of compounds (consisting of 7-plates in qHTS format, final concentration range 18.3 nM to 114 uM) or control DA3003 (final concentration range 1.22 nM to 40 uM).\n3. 15 min. incubation at room temperature protected from light.\n4. 1 uL of DTT (prepared fresh; final concentration 250 uM) was dispensed for a final assay volume of 4 uL.\n5. Plates were centrifuged (121xg, 15 seconds) and incubated for 30 minutes at room temperature protected from light.\n6. Samples were read for fluorescence (Ex/Em = 525(20)/598(25) nm) on a ViewLux CCD imager (PerkinElmer). Data were normalized to DMSO (0% activity) and DA3003 (10 uM final concentration; 100% activity) and the resulting percent inhibition data were fitted to a 4-parameter Hill equation using NCATS in-house software."}
{"smiles": "C[C@@H]1C(=O)O[C@H]2C[C@]34[C@H]5C[C@@H](C(C)(C)C)[C@]36[C@@H](OC(=O)[C@H]6O)O[C@]4(C(=O)O5)[C@]21O", "redox activity (% of DA3003)": "-17.1% [at 25.6 µM] (inactive)"}
{"smiles": "O=C(c1cn(Cc2cncn2Cc2ccc(Br)cc2)cc1-c1cccc2ccccc12)N1CCOCC1", "redox activity (% of DA3003)": "4.62% (inactive)"}
{"smiles": "O=C(OC1C=C(CO)C2C(OC3OC(CO)C(O)C(O)C3O)OC=CC12)c1ccc(O)cc1", "note": "(stereo not given)", "redox activity (% of DA3003)": "-17.4% [at 25.6 µM] (inactive)"}
{"smiles": "C[C@@H]1O[C@@H](O[C@H]2[C@H](OC(=O)[C@]34CCC(C)(C)C[C@H]3C3=CCC5[C@@]6(C)CC[C@H](O[C@@H]7O[C@H](C(=O)O)[C@@H](O)[C@H](O)[C@H]7O[C@@H]7O[C@H](CO)[C@H](O)[C@H](O)[C@H]7O)[C@@](C)(C=O)C6CC[C@@]5(C)[C@]3(C)C[C@H]4O)O[C@H](C)[C@H](O[C@@H]3O[C@H](C)[C@H](O)[C@H](O)[C@H]3O)[C@@H]2O)[C@H](O)[C@H](O)[C@H]1O[C@@H]1OC[C@@H](O)[C@H](O[C@@H]2O[C@H](CO)[C@@H](O)[C@H](O)[C@H]2O)[C@H]1O", "note": "(stereo not given in full)", "redox activity (% of DA3003)": "3.32% [at 6.41 µM] (inactive)"}
{"smiles": "CC(C)=CCC[C@](C)(O)[C@H]1CC[C@]2(C)[C@@H]1[C@H](O)CC1[C@@]3(C)CC[C@H](O)C(C)(C)[C@@H]3[C@@H](O[C@@H]3O[C@H](CO)[C@@H](O)[C@H](O)[C@H]3O[C@@H]3O[C@H](CO)[C@@H](O)[C@H](O)[C@H]3O)C[C@]12C", "note": "(stereo not given in full)", "redox activity (% of DA3003)": "13.9% [at 25.6 µM] (inactive)"}
{"smiles": "CC1(C=O)CC[C@]2(C(=O)O[C@@H]3O[C@H](CO)[C@@H](O)[C@H](O)[C@H]3O)CC[C@]3(C)C(=CCC4[C@@]5(C)C[C@H](O)[C@H](O[C@@H]6OC[C@@H](O)[C@H](O)[C@H]6O)[C@@](C)(CO)C5CC[C@]43C)C2C1", "note": "(stereo not given in full)", "redox activity (% of DA3003)": "8.25% [at 11.5 µM] (inactive)"}
{"smiles": "Cc1ccc(-c2ccc3ncc4c(c3n2)n(C2CCN(C(=O)[C@H](C)O)CC2)c(=O)n4C)cn1", "redox activity (% of DA3003)": "8.54% (inactive)"}
{"smiles": "CNC(C)C(=O)NC(C(=O)N1CCCC1c1nc(C(=O)c2ccc(F)cc2)cs1)C1CCCCC1", "note": "(stereo not given)", "redox activity (% of DA3003)": "12.6% (inactive)"}
{"smiles": "C[C@H]1Oc2cc(cnc2N)-c2c(nn(C)c2C#N)CN(C)C(=O)c2ccc(F)cc21", "redox activity (% of DA3003)": "3.91% (inactive)"}
{"smiles": "CC1CCCCN1S(=O)(=O)c1ccc(N2CCCC2=O)cc1", "note": "(stereo not given)", "redox activity (% of DA3003)": "-2.75% (inactive)"}
{"smiles": "Cc1c(F)cc(C(=O)NC2CC2)cc1-c1c(F)cn2c(C(C)(C)C)nnc2c1F", "redox activity (% of DA3003)": "8.65% (inactive)"}
{"smiles": "COc1cc(O)c([C@@H](CC(=O)N2CC(C)CC(C)C2)c2ccc3c(c2)OCO3)c(OC)c1", "note": "(stereo not given in full)", "redox activity (% of DA3003)": "5.19% (inactive)"}
{"smiles": "c1cn2cc(-c3ccc4cn[nH]c4c3)nc(Nc3ccc(N4CCOCC4)cc3)c2n1", "redox activity (% of DA3003)": "-10.7% (inactive)"}
{"smiles": "Cc1cc(C)cc(C(=O)NOCCCCCC(=O)NO)c1", "redox activity (% of DA3003)": "-4.31% (inactive)"}
{"smiles": "CC1CCC2C(C(=O)O)=COC(O[C@@H]3O[C@H](CO)[C@@H](O)[C@H](O)[C@H]3O)C12", "note": "(stereo not given in full)", "redox activity (% of DA3003)": "-3.88% (inactive)"}
{"smiles": "CC(C)(C)C(=O)CN1C(=O)[C@H](NC(=O)Nc2cccc(C(=O)O)c2)CN(C2CCCCC2)c2ccccc21", "redox activity (% of DA3003)": "14.9% (inactive)"}
{"smiles": "COc1ccc(-c2c(-c3cc(C(=O)O)ccn3)ncn2C)cc1", "redox activity (% of DA3003)": "2.02% (inactive)"}
{"smiles": "Nc1nc2c(c(=O)[nH]1)C[C@@H](CCc1ccc(C(=O)N[C@@H](CCC(=O)O)C(=O)O)cc1)CN2", "redox activity (% of DA3003)": "-1.11% (inactive)"}
{"smiles": "Cc1cc(NC(=O)Nc2ccc(F)c(F)c2)n(-c2ccccc2)n1", "redox activity (% of DA3003)": "0.874% (inactive)"}
{"smiles": "CC(C)=CCC[C@](C)(O[C@@H]1O[C@H](CO[C@@H]2O[C@H](CO)[C@@H](O)[C@H](O)[C@H]2O)[C@@H](O)[C@H](O)[C@H]1O)C1CC[C@]2(C)[C@@H]1[C@H](O)CC1[C@@]3(C)CC[C@H](O[C@@H]4O[C@H](CO)[C@@H](O)[C@H](O)[C@H]4O[C@@H]4O[C@H](CO)[C@@H](O)[C@H](O)[C@H]4O)C(C)(C)[C@@H]3CC[C@]12C", "note": "(stereo not given in full)", "redox activity (% of DA3003)": "5.05% [at 11.5 µM] (inactive)"}
{"smiles": "CN[C@@H]1[C@H](O[C@H]2[C@H](O[C@@H]3[C@@H](O)[C@H](O)[C@@H](N=C(N)N)[C@H](O)[C@H]3N=C(N)N)O[C@@H](C)[C@]2(O)C=O)O[C@@H](CO)[C@H](O)[C@H]1O", "redox activity (% of DA3003)": "-6.77% [at 25.6 µM] (inactive)"}
{"smiles": "CC1OC(OC2C(CO)OC(OCC3OC(OC(=O)C45CCC(C)(C)CC4C4=CCC6C7(C)CCC(OC8OC(CO)C(O)C(OC9OC(CO)C(O)C(O)C9O)C8O)C(C)(C)C7CCC6(C)C4(C)CC5)C(O)C(O)C3O)C(O)C2O)C(O)C(O)C1OC1OC(CO)C(O)C(O)C1O", "note": "(stereo not given)", "redox activity (% of DA3003)": "10.1% [at 11.5 µM] (inactive)"}
{"smiles": "O=[N+]([O-])c1cccc2[nH]c(CNc3nc(N4CCOCC4)nc4c3ncn4-c3ccsc3)nc12", "redox activity (% of DA3003)": "6.64% (inactive)"}
{"smiles": "C/C=C1\\[C@H](O[C@@H]2O[C@H](CO)[C@@H](O)[C@H](O)[C@H]2O)OC=C(C(=O)OC)[C@H]1CC(=O)OC[C@H]1O[C@@H](OCCc2ccc(O)cc2)[C@H](O)[C@@H](O)[C@@H]1O", "redox activity (% of DA3003)": "-13.1% [at 25.6 µM] (inactive)"}
{"smiles": "C=C[C@H]1[C@H](O[C@@H]2O[C@H](CO)[C@@H](O)[C@H](O)[C@H]2O)OC=C(C(=O)OC)[C@H]1CCOC(=O)c1cc(O)c(O)c(O)c1", "redox activity (% of DA3003)": "-0.895% [at 25.6 µM] (inactive)"}
{"smiles": "C[C@@H]1O[C@@H](O[C@H]2[C@H](OC(=O)[C@]34CCC(C)(C)C[C@H]3C3=CCC5[C@@]6(C)C[C@H](O)[C@H](O[C@@H]7O[C@H](CO)[C@@H](O)[C@H](O)[C@H]7O)[C@@](C)(CO)C6[C@H](O)C[C@@]5(C)[C@]3(C)C[C@H]4O)OC[C@H](O)[C@@H]2O)[C@H](O)[C@H](O)[C@H]1O[C@@H]1OC[C@@H](O)[C@H](O[C@H]2OC[C@](O)(CO)[C@H]2O)[C@H]1O", "note": "(stereo not given in full)", "redox activity (% of DA3003)": "4.44% [at 11.5 µM] (inactive)"}
{"smiles": "O=C(CCCCN1CCOCC1)Nc1ccc(-c2cccnc2)cc1", "redox activity (% of DA3003)": "-0.801% (inactive)"}
{"smiles": "CN(c1ccccc1CNc1nc(Nc2ccc3c(c2)CC(=O)N3)ncc1C(F)(F)F)S(C)(=O)=O", "redox activity (% of DA3003)": "19.1% (inactive)"}
{"smiles": "C=C1C(O)CC2C(C(=O)O)=COC(O[C@@H]3O[C@H](COC(=O)/C=C/c4ccc(O)cc4)[C@@H](O)[C@H](O)[C@H]3O)C12", "note": "(stereo not given in full)", "redox activity (% of DA3003)": "-16.9% [at 25.6 µM] (inactive)"}
{"smiles": "COc1c(Nc2ncc(Cl)c(N[C@H]3[C@@H](C(N)=O)[C@@H]4C=C[C@H]3C4)n2)ccc2c1CC[C@@H](N1CCOCC1)CC2", "redox activity (% of DA3003)": "-0.0924% (inactive)"}
{"smiles": "CC(C)/C=C1\\NC(=O)C(C(C)C)n2c1nc1c(c2=O)C=CC=CO1", "note": "(stereo not given)", "redox activity (% of DA3003)": "1.97% (inactive)"}
{"smiles": "CCOc1ccc(NC(=S)N2CCC(C(O)(c3ccccc3)c3ccccc3)CC2)cc1", "redox activity (% of DA3003)": "-3.24% (inactive)"}
{"smiles": "CC(C)(C)NC(=O)[C@@H](c1cccnc1)N(C(=O)c1ccco1)c1ccc(C(C)(C)C)cc1", "redox activity (% of DA3003)": "13.5% (inactive)"}
{"smiles": "CC1(C)CC[C@]2(C(=O)O[C@@H]3O[C@H](CO)[C@@H](O)[C@H](O)[C@H]3O)CC[C@]3(C)C(=CCC4[C@@]5(C)C[C@@H](O)[C@H](O)[C@](C)(C=O)C5CC[C@]43C)[C@@H]2[C@@H]1O", "note": "(stereo not given in full)", "redox activity (% of DA3003)": "19.9% [at 25.6 µM] (inactive)"}
{"smiles": "O=C(OC[C@H]1O[C@H](O[C@]2(CO)O[C@H](CO)[C@@H](O)[C@@H]2O)[C@H](O)[C@@H](O)[C@@H]1O)c1ccccc1", "redox activity (% of DA3003)": "-18.6% [at 25.6 µM] (inactive)"}
{"smiles": "CC(=O)c1ccc(O[C@@H]2O[C@H](CO)[C@@H](O)[C@H](O)[C@H]2O)cc1", "redox activity (% of DA3003)": "-5.27% (inactive)"}
{"smiles": "CC(=O)c1cc2c(cc1O)OC(C)(C)C=C2", "redox activity (% of DA3003)": "-4.64% (inactive)"}
{"smiles": "CN1c2ccccc2C(=O)N2CCC3c4ccccc4NC3C21", "note": "(stereo not given)", "redox activity (% of DA3003)": "-4.33% (inactive)"}
{"smiles": "N#C[C@@H]1C[C@H](F)CN1C(=O)CNC1[C@H]2CN(C(=O)c3ccc(F)cc3)C[C@@H]12", "note": "(stereo not given in full)", "redox activity (% of DA3003)": "2.77% (inactive)"}
{"smiles": "C[C@@H]1C[C@H]2O[C@@H]2/C=C\\C=C\\C(=O)Cc2c(Cl)c(O)cc(O)c2C(=O)O1", "redox activity (% of DA3003)": "4.19% [at 11.5 µM] (inactive)"}
